Measurements from PubChem BioAssay (Tox21).
“And” between values parts separate entries of the source, which are not always exact repeats. Equal entries are not always repeated. Results filed as inconclusive are left out. The source made the active and inactive calls. Calls come from the whole dose curve; as a rule, active = well fitted cell-killing curve with a large enough effect in the repeat runs; inconclusive = weak or mixed curves, or effect the other way; inactive = no such curve, though single readings can be large or run the other way.

test: qHTS assay to identify small molecule antagonists of the vitamin D receptor (VDR) signaling pathway - cell viability counter screen (AID 743225); conditions: VDR-bla HEK293T viability, CellTiter-Glo luminescence, 16 h; series mostly up to 61 µM; viability change, negative = cytotoxic: at the top concentration; note: nearly all actives have a fitted effect of over 50% in size
Text: U.S. Tox21 Program National Center for Advancing Translational Sciences [NCATS] NIH Chemical Genomics Center [NCGC] U.S. Environmental Protection Agency [EPA] National Institutes of Environmental Health Sciences [NIEHS] National Toxicology Program [NTP] U.S. Food and Drug Administration [FDA] Tox21 Assay Overview: The vitamin D receptor (VDR), a member of nuclear hormone receptor superfamily, plays a critical role in calcium homeostasis and bone metabolism. It is also involved in cell differentiation and growth, and thrombogenicity. To identify the compounds that inhibit VDR signaling, the VDR-UAS-bla HEK 293T cell line (Invitrogen, Carlsbad, CA, USA) containing a beta-lactamase reporter gene under the control of an upstream activator sequence (UAS) was used to screen the Tox21 10K compound library. The cytotoxicity of the Tox21 compound library against the VDR-bla cell line was tested in parallel by measuring the cell viability using CellTiter-Glo assay (Promega, Madison, WI) in the same wells.
Tox21 Assay Protocol Summary: VDR-bla cells were dispensed at 2,000 cells/5 uL of assay medium per well into black wall/clear-bottom 1536-well plates using a Multidrop Combi (Thermo Fisher Scientific, Waltham, MA) dispenser. After the assay plates were incubated at a 37C and 5% CO2 for 4 h, 23 nL of compounds dissolved in DMSO, positive controls or DMSO only was transferred to the assay plate by a Pintool station (Kalypsys, San Diego, CA), followed by addition of 1 uL of 1-alpha, 25-Dihydroxy Vitamin D3 (3 nM, final concentration in the wells) using a Bioraptr Flying Reagent Dispenser (FRD) workstation (Beckman Coulter, Indianapolis, IN). The plates were incubated at 37C and 5% CO2 for 16 h, and then 1 uL of LiveBLAzerTM B/G FRET substrate was added using a Bioraptr FRD. The plates were incubated at room temperature for 2 h and fluorescence intensity was measured by an Envision plate reader (PerkinElmer, Shelton, CT). For cell viability readout that measures cytotoxicity, 3 ul/well of CellTiter-Glo reagent was added into the assay plates using a Bioraptr FRD. After 30 min incubation at room temperature, the luminescence intensity in the plates was measured using a ViewLux plate reader (PerkinElmer).
% is set by controls: 0 for no effect and ±100 for the full control effect; potency is the fitted concentration of half-maximal effect.

SMILES | viability change, negative = cytotoxic | Potency
OCC(F)(F)F | 1.33% [at 78.8 µM] (inactive) | –
c1ccc(SSc2ccccc2)cc1 | -21.1% [at 78.8 µM] (inactive) | –
CN(C)Cc1ccccc1O | -21.8% (inactive) | –
CCOC(=O)Cn1cccc1-c1nc(-c2ccc(OC)cc2)c(-c2ccc(OC)cc2)s1 | -3.88% (inactive) | –
CCCCC(CC)CN1CN(CC(CC)CCCC)CC(C)(N)C1 (stereo not given) | -17.8% (inactive) | –
COc1cccc(OC)c1C(=O)O | 4.65% (inactive) | –
CCN(CC)C(=O)c1cc(S(=O)(=O)Cc2ccccc2)c(N2CCC(c3ccccc3)CC2)cc1N(CC)CCN(C)C | – | 17.2 µM (active)
O=C(O)c1cccc(C(F)(F)F)c1 | 4.06% (inactive) | –
O=C(O)O | -0.215% [at 6.95 µM] (inactive) | –
OC/C=C/CO | 3.45% (inactive) | –
CCc1ccc(Br)cc1 | -15.1% [at 78.8 µM] (inactive) | –
CCCC1CCC(=O)CC1 | 1.57% (inactive) | –
O=C(O)CN(CCN(CC(=O)O)CC(=O)O)CC(=O)O | 4.84% [at 3.11 µM] (inactive) | –
CCCCCC(C)OC(=O)COc1ccc(Cl)c2cccnc12 (stereo not given) | -15.5% (inactive) | –
C#CC1(O)CC[C@H]2[C@@H]3CCC4=CCCC[C@@H]4[C@H]3CC[C@@]21C (stereo not given in full) | – | 21.3 µM (active)
CCCCOC(=O)CC | -0.595% (inactive) | –
CCCCC(CC)COC(=O)CCCCC(=O)OCc1ccccc1 (stereo not given) | -9.3% (inactive) | –
CCC(C)(CCC(C)C)C(=O)[O][Sn]([CH3])([CH3])[O]C(=O)C(C)(CC)CCC(C)C (stereo not given) | 3.16% (inactive) | –
C=CC(C)(CCC=C(C)C)OC=O (stereo not given) | 4.74% (inactive) | –
CC1(C)CCC[C@]2(C)[C@H]3CCO[C@]3(C)CC[C@@H]12 | 9.21% (inactive) | –

SMILES | viability change, negative = cytotoxic | Potency
Cc1c(N)cccc1C(F)(F)F | -5.23% (inactive) | –
CCCCCc1ccc(Cl)cc1 | 1.43% (inactive) | –
COc1ccc(-c2coc3cc(O)ccc3c2=O)cc1 | -22.5% (inactive) | –
CCCCCCCCCCCCOCCOCCOCCOCCOCCOCCOCCOCCOCCO | – | 10.7 µM (active)
COCCOc1cc2cc(C(=O)NC3CCN(C(C)C)CC3)n(CC(=O)Nc3ccc(Cl)cn3)c2cn1 | -2.71% (inactive) | –
CCCC[P+](C)(CCCC)CCCC | -10.9% [at 78.8 µM] (inactive) | –
C=Cc1ccccc1C=C | 4.26% [at 216 µM] (inactive) | –
C#Cc1ccc(-c2ccccc2F)cc1 | 5.42% (inactive) | –
Oc1c(I)cc(Cl)c2cccnc12 | -26.2% (inactive) | –
O=[N+]([O-])c1cccc(C(F)(F)F)c1 | 1.74% [at 78.8 µM] (inactive) | –
CC(C)Cn1cnc2c(N)nc3ccccc3c21 | 0.898% [at 28.5 µM] (inactive) | –
CCCNCCC | 14.6% [at 78.8 µM] (inactive) | –
CCCCC/C=C\C/C=C\CCCCCCCC(=O)O | -9.13% (inactive) | –
FC(F)(F)c1cccc(Cl)c1 | 11.7% (inactive) | –
CCOC(=O)NNc1ccc(N(CC)CC(C)O)nn1 (stereo not given) | 0.537% (inactive) | –
Cc1cccc2cccnc12 | 16.9% (inactive) | –
OC[C@H]1O[C@H](O[C@H]2O[C@H](CO)[C@@H](O)[C@H](O)[C@H]2O)[C@H](O)[C@@H](O)[C@@H]1O | 13.5% [at 78.8 µM] (inactive) | –
Cc1cc(-n2nc3ccc(Cl)cc3n2)c(O)c(C(C)(C)C)c1 | 8.23% (inactive) | –
CC(C)CCOC(=O)/C=C/c1ccccc1 | 6.2% [at 78.8 µM] (inactive) | –
CN(C)c1ccc(C(=C2C=CC(=[N+](C)C)C=C2)c2ccc(N(C)C)cc2)cc1 | – | 9.72 µM (active) and 21.9 µM (active) and 19 µM (active)
